Assay outcomes from PubChem BioAssay.
Dicer processing = inhibitors of Dicer pre-microRNA processing, primary screen, biochemical, cat-ELCCA, chemiluminescence; cat-ELCCA pre-miR-21 Dicer processing; hits give high values; z-score at 25 µM; 47,000 compounds, 6% hits; in the data active = z-score above about 3, passing the limit was not always enough;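 also: plate controls were vehicle for no effect and no enzyme for full effect; higher signal means more uncleaved substrate so more Dicer inhibition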
Target sequence (Q9UPY3 whole entry, looked up): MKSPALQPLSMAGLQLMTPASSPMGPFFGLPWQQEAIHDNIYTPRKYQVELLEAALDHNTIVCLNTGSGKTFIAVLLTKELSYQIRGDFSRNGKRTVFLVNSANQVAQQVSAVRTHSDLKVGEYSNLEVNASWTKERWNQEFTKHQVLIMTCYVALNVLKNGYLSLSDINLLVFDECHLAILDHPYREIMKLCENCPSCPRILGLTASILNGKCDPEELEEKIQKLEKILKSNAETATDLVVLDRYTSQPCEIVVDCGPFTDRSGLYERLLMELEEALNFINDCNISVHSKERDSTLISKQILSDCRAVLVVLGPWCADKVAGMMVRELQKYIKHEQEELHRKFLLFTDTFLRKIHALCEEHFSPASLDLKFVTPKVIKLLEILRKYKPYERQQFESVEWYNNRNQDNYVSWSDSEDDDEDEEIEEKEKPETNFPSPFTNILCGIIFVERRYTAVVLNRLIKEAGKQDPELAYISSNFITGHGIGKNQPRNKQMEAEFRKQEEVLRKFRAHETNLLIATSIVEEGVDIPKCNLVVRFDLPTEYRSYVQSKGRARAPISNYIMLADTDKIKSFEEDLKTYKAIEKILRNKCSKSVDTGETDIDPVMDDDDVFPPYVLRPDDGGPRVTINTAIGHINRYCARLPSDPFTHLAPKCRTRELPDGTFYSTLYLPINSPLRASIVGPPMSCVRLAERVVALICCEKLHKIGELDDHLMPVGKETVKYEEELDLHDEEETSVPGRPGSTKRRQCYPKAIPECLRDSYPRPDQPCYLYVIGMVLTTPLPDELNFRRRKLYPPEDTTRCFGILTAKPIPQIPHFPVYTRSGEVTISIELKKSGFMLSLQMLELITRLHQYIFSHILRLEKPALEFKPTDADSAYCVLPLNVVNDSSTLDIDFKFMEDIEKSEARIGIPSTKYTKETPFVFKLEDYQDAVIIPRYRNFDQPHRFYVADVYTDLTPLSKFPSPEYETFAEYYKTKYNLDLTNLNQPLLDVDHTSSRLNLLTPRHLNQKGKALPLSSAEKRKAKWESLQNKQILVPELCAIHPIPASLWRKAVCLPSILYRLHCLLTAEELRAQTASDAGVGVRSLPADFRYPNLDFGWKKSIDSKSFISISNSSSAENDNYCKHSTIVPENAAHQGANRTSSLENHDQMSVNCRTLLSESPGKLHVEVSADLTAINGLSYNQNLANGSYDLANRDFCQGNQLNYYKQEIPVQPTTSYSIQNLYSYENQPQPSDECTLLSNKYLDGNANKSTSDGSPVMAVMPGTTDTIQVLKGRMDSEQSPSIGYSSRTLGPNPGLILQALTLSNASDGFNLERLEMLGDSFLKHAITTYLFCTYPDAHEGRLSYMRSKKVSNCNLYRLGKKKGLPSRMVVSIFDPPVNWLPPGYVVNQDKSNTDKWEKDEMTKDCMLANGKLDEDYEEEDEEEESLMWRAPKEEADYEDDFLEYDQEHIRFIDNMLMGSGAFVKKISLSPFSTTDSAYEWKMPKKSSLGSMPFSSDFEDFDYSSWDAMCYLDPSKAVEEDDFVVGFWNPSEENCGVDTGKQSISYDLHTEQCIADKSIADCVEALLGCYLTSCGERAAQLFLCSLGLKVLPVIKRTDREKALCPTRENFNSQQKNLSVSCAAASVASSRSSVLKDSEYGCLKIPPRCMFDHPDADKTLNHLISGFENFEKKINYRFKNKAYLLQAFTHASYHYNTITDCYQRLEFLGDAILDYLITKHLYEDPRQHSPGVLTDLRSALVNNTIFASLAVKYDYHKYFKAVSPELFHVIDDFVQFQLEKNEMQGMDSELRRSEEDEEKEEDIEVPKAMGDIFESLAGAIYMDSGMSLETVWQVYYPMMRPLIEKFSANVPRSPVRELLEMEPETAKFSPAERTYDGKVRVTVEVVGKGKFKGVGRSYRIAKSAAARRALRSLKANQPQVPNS
* marks the source's active call; other numbers are inactive results. This is one part of a sample in which hits are shown more often than they occur.

SMILES	Dicer processing
CCCCN(c1nc(C)cc(OC)n1)S(=O)(=O)c1ccc(C)cc1	0.7
Cc1ccc(C)n1-c1cc([N+](=O)[O-])ccc1N1CCN(C(=O)N(C)C)CC1	0.36
O=C1Cc2ccccc2C(c2ccccc2)N1 (configuration not stated)	0.47
COC(=O)C1OC=C(C)C2CN3CCC4c5ccccc5NC4CC3CC21 (configuration not stated)	-0.77
CCOc1ccc2c(c1)C(=O)c1cc(OCC)ccc1-2	6.4
Cc1ccccc1NC(=S)N1CC(C)OC(C)C1 (configuration not stated)	-1.1
O=C1CC(/C=C/c2ccccc2)Cc2nc(N3CCN(c4ccccc4)CC3)ncc21 (configuration not stated)	0.52
Cn1c2c(c(=O)[nH]c1=O)C(c1ccccc1)C1=C(N2)c2ccccc2C1=O (configuration not stated)	3*
COC(=O)c1c(NC(=O)C2Cc3ccc(C)cc3C(=O)O2)sc2c1CCC2 (configuration not stated)	-0.87
CCc1ccc2oc(-c3cc(N)ccc3Cl)nc2c1	4.5*
O=C1C=C(NC2Cc3ccccc3C2)CC(c2ccccc2)C1 (configuration not stated)	-0.9
COc1ccc(-c2cn3c4ccccc4nc3n2CCCN2CCOCC2)cc1	3.6*
COc1ccc(S(=O)(=O)Nc2cccnc2)c(C)c1C	1.1
Oc1ccccc1C1=NN2C(C1)c1cc(Br)ccc1OC2c1ccsc1 (configuration not stated)	4.2*
CNc1ncnc(Oc2ccc(OC)cc2)c1[N+](=O)[O-]	0.47
Cc1nn(-c2ccccc2)cc1/C=N/n1c(-c2cccs2)n[nH]c1=S	-0.7
O=C(Nc1ccc(Cl)cc1)c1cscc1Sc1ccc(Cl)cc1	0.85
N#Cc1c(NC(=O)c2ccc(S(=O)(=O)N3CCOCC3)cc2)sc2c1CCCC2	1.4
O=C(NC(=S)NCC1CC1)c1ccccc1	-0.16
COCCOC(=O)C1=C(C)N=C2SCCC(=O)N2C1c1ccccc1Cl (configuration not stated)	-0.24
CN(NC(=O)c1ccncc1Cl)c1cnc2ccccc2n1	0.34
O=C(Nc1ccc2c(c1)CS(=O)(=O)C2)c1cccs1	0.38
O=C(NC(=S)Nc1ccccc1Cl)c1cnn2c(C(F)(F)F)cc(C(F)(F)F)nc12	0.93
CN(C)c1ccc(/C=C/c2noc(-c3ccccc3O)n2)cc1	5.8*
c1ccc(-c2csc(-c3nc(-c4ccccc4)cs3)n2)cc1	2.9
SMILES	Dicer processing
COC(=O)Cc1c(-c2ccccc2)c2cc(Br)ccc2[nH]c1=O	3.9*
COc1cccc(-c2cc(C(F)(F)F)n3nc(N)nc3n2)c1	0.15
Cc1ccc2occ(C3Nc4ccccc4NC4=C3C(=O)CC(c3ccccc3)C4)c(=O)c2c1 (configuration not stated)	1.1
COC(=O)C1=NOC2C(=O)N(c3ccc(F)cc3)C(=O)C12 (configuration not stated)	1.5
CCOC(=O)C(=CNc1ccc(C(=O)O)cn1)C(=O)OCC	-1.5
CCOC(=O)c1sc(SCc2ccccc2)c2c1CCCC2=O	-1.6
Cc1cc(C)c2nc(NC3=NC(c4ccccc4)CC(=O)N3)nc(C)c2c1 (configuration not stated)	3.5*
CSc1ncc(C#N)c2nc(-c3ccc(N(C)C)cc3)nn12	-0.81
CCCOC(=O)C1=C(C)NC2=C(C(=O)CC(C)(C)C2)C1c1ccc(SC)cc1 (configuration not stated)	1.6
COc1ccc(C2CC(=O)C3=C(C2)Nc2ncnn2C3c2ccccc2)cc1 (configuration not stated)	2.9
CCCOc1ccc(N2C(=O)CC(SCC(N)C(=O)OCC)C2=O)cc1 (configuration not stated)	-0.88
NC(=O)c1ccc(-n2nnnc2SCc2ccccc2Br)cc1	4*
Cn1c(=O)c2c(nc(N3CCOCC3)n2Cc2ccc(Cl)cc2)n(C)c1=O	-0.46
Cn1c(=O)c2c(ncn2CC(=O)NCc2ccccn2)n(C)c1=O	1
CCOc1ccccc1N1C(=O)C2C3c4ccccc4C(C(=O)O)(c4ccccc43)C2C1=O (configuration not stated)	1.4
CCCCSCc1nc2c(c(=O)[nH]1)C1(CCCC1)Cc1ccccc1-2	0.7
NNC(=O)c1cc2ncc(C(F)(F)F)cc2s1	0.48
O=C1CC(N2CCN(c3ccc(O)cc3)CC2)C(=O)N1c1ccccc1 (configuration not stated)	-1.4
CC1=C(C(=O)OCCOC(C)C)C(c2ccc(O)cc2)C2=C(CC(C)(C)CC2=O)N1 (configuration not stated)	1.7
Cc1cccc(C2C3=C(CC(C)(C)CC3=O)N=C3c4ccccc4C(=O)C32)c1 (configuration not stated)	-0.39
Cn1nc(C(F)(F)F)c(-c2cccc(C(F)(F)F)c2)c1NC(=O)C(C)(C)C	-0.67
O=C(CSc1ncnc2sc3c(c12)CCCC3)NNS(=O)(=O)c1cc(C(F)(F)F)cc(C(F)(F)F)c1	-0.72
COc1ccc2[nH]c(C(=O)NCCSCc3ccc(F)cc3)cc2c1	0.67
COC(=O)c1cc(-c2ccc(S(=O)(=O)N3CCN(c4ccccc4)CC3)cc2)c(C(F)(F)F)s1	-5.1
Cc1nn2c3c(cnc2c1-c1ccccc1)C(=O)CC(c1ccc(F)cc1)C3 (configuration not stated)	-0.43
SMILES	Dicer processing
Clc1cccc(OCc2nc(-c3ccc(-n4cccc4)cc3)no2)c1	-0.7
Cc1c(C)c(C)c(S(=O)(=O)Oc2ccc([N+](=O)[O-])cc2)c(C)c1C	4.7*
Cn1cc(C2CC(=O)N(c3ccc(O)cc3)C2=O)c2ccccc21 (configuration not stated)	1.9
COC(=O)CSc1nnc2n(-c3ccc(OC)cc3)c(=O)c3c4c(sc3n12)COC(C)(C)C4	2
O=C1CCC(c2ccccc2)C(O)=C1C=Nc1cccc(C(F)(F)F)c1 (configuration not stated)	0.03
CC(C)(C)c1cc([N+](=O)[O-])c2cc(C(C)(C)C)cc([N+](=O)[O-])c2c1	1.8
CC1=C(C(=O)OCCc2ccccc2)C(c2ccccn2)C2=C(CCCC2=O)N1 (configuration not stated)	1.4
O=C(O)c1ccc(Nc2nc(-c3cccnc3)cs2)cc1	6.6*
COc1ccc(/C=C/c2nn3c(-c4ccccc4Cl)nnc3s2)cc1	2.3
CC(=O)C1=C(O)c2cc(Cl)c(Cl)cc2C1=O	0.16
C#CCOC(=O)Nc1ccc(OC)nc1	0.87
Cc1ccc2ccc(C(Nc3ccccn3)c3ccc(Br)cc3)c(O)c2n1 (configuration not stated)	5.7*
C=CCOC(=O)C1=C(C)N=C2SCCC(=O)N2C1c1ccc(C(=O)OC)cc1 (configuration not stated)	-0.82
CCCCN1C(=O)N(c2nnc(C(C)(C)C)s2)C(=O)C1c1ccc(F)cc1 (configuration not stated)	-0.24
CCCSc1nnc2c(n1)OC(/C=C/c1ccc([N+](=O)[O-])o1)Nc1ccccc1-2 (configuration not stated)	3.5*
Cc1cccc(NC(c2ccc(F)cc2)c2ccc3cccnc3c2O)n1 (configuration not stated)	8.9*
CN(n1cnc2ccsc2c1=O)S(=O)(=O)c1cc(C(F)(F)F)cc(C(F)(F)F)c1	-0.97
CCOC(=O)NNC(=S)NC(C)CC (configuration not stated)	0.18
O=S(=O)(c1ccc(-c2nc(-c3ccc(Cl)cc3)cs2)cc1)N1CCOCC1	1.4
CCOC(=O)c1cc(=O)n(C)c2c1c(=O)oc1ccccc12	-0.79
CN(C)c1ccc(C2CC(c3ccccc3)Nc3ncnn32)cc1 (configuration not stated)	1.4
CCCCCCSc1nnc2c(n1)OC(C)Nc1ccccc1-2 (configuration not stated)	-1.4
CC(C)c1ccc(N2CC(C(=O)O)CC2=O)cc1 (configuration not stated)	7.6
CCOc1cc(-c2cc(OCC)c3c(C)oc(C)c3c(=O)c2)ccc1O	3.5*
COCCNc1cc(C)nc2ccccc12	5.5
COC(=O)C1=C(C)NC2=C(C(=O)CCC2)C1c1ccc(C#Cc2ccccc2)s1 (configuration not stated)	3.1*
COc1ccc2[nH]c(=O)c(-c3ccccc3)c(O)c2c1	0.63
O=C(CSc1nnc2sc3ccccc3n12)Nc1nc2c(s1)CCCC2	2.8
NNC(=O)c1nc2ccccc2c(=O)[nH]1	-0.1
S=c1[nH]nc(CSc2nc(-c3ccccc3)cn2-c2ccccc2)n1-c1ccccc1	0.02
